Data taken from PubChem BioAssay AID797 (University of Pittsburgh Molecular Library Screening Center, 2007).
Among all 200,000 compounds or so, about 110 (0.055%) were called active. This is one part of a sample in which actives are shown more often than they occur. No stated cut-off is given here; in the data, active means inhibition above about 50%; inactive means the rest.

Biological target: Serine/threonine-protein kinase D1 (Homo sapiens) (UniProt Q15139)
Experiment: protein kinase D1 activity blockers – biochemical, fluorescence polarization (AID 797)
Conditions: PKD1 kinase fluorescence polarization assay; hits give high values; concentration not given here

Sequence of Serine/threonine-protein kinase D1 (Homo sapiens) (Q15139 whole entry, looked up): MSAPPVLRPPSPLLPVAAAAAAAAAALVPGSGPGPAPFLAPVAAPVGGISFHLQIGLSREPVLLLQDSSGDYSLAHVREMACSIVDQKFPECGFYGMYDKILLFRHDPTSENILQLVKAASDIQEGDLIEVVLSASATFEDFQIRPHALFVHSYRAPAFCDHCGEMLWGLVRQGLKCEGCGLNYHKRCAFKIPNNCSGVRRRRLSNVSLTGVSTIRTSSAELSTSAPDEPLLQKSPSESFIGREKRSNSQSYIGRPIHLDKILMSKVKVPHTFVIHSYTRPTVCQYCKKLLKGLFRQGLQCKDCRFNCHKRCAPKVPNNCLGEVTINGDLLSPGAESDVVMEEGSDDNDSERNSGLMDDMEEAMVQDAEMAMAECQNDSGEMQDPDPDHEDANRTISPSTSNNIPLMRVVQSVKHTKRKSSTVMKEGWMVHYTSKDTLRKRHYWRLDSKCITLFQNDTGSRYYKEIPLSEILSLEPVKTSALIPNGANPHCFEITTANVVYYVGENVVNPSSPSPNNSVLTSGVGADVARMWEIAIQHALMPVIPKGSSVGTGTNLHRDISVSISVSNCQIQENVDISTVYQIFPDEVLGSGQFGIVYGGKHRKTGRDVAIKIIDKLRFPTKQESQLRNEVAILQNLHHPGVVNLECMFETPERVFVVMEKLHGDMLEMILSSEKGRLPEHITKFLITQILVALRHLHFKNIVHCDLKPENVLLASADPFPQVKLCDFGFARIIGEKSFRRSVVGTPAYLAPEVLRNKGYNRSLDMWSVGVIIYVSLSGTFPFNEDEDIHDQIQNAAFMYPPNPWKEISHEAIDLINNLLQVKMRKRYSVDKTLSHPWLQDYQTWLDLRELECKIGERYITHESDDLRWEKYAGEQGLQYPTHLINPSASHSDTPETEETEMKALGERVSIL

inhibition, inactive:
OC(CNCc1ccc(Cl)c(Cl)c1)c1ccccc1 (stereo not drawn) -3.03%
CN1C(=O)/C(=C\c2ccc(-c3ccccc3)o2)SC1=S -6.62%
CC1(C)C(C=C(Cl)Cl)C1C(=O)N(Cc1ccc(Cl)cc1)C1CCS(=O)(=O)C1 (stereo not drawn) 0.63%
O=C(CN1CCN(c2ccc(O)cc2)CC1)Nc1cc(S(=O)(=O)N2CCOCC2)ccc1Cl 1.7%
Brc1c(CSc2nncc3ccccc23)nc2ccccn12 7.29%
Cc1ccc(O)c(-c2cc(C(=O)NCc3ccccc3)[nH]n2)c1 -6.87%
C=CCn1cc(-c2cccc(C(F)(F)F)c2)cc(C#N)c1=O 7.22%
COc1ccc(NC(=O)c2sc(N3CCOCC3)nc2-c2ccccc2)c(OC)c1 -1.24%
Cc1cc(C(=O)NNC(=S)NC(C)c2ccccc2)cs1 (stereo not drawn) 5.7%
CC(=O)Nc1ccc(S(=O)(=O)N(CCc2ccccc2)CC(=O)N/N=C/c2ccc(C(=O)O)cc2)cc1 5.13%
Cc1ccc2nsnc2c1NC(=O)c1ccccc1[N+](=O)[O-] -3.06%
COc1cc(OC)c(C(=O)OC(C)C(=O)Nc2cc(C(F)(F)F)ccc2Cl)cc1OC (stereo not drawn) 8.47%
Cc1cc(C)c(C#N)c(SCC(=O)NN2CC(=O)N(c3ccccc3F)CC2=O)n1 -3.74%
CCc1cc(C(N)=O)c(NC(=O)c2ccc(OC)cc2)s1 -8.2%
Cc1onc(C(=O)NCc2ccc(F)cc2)c1[N+](=O)[O-] 0.1%
CN(C)CCCNC(=O)/C=C/c1ccc(OCc2c(F)cccc2Cl)cc1 -5.92%
CC(C)(C)NC(=O)NC(=O)CN1CCC(Cc2ccccc2)CC1 -4.14%
CCC(=O)Nc1ccc(C(=O)N2CCN(C(=O)c3ccco3)CC2)cc1 2.96%
CN1CCN(c2ccc(S(=O)(=O)N3CCCCC3)cc2NC(=O)Cc2ccccc2F)CC1 -6.13%
C=CCNC(=S)N1CCN(CCN=Cc2c(C)[nH]n(-c3ccc([N+](=O)[O-])cc3)c2=O)CC1 -2.35%
Cc1ccc(-n2cc(CN(C)Cc3nccn3C)c(-c3cccc(C)c3)n2)cc1 -5.32%
CCCn1c(NC(=O)C23CC4CC(CC(O)(C4)C2)C3)nc2ccccc21 -0.11%
Cc1cc(N2CCN(C)CC2)nc2ccc(NC(=S)N3CCOCC3)cc12 -7.15%
